# Assay outcomes as filed in PubChem BioAssay.
# Compounds with a hit are over-represented: about 18% of the library has one in this group of screens.
# TDP1 cell CPT – growth inhibition of DT40 Tdp1-/-;hTDP1 cells with camptothecin (screen for TDP1 inhibitors) | chicken DT40 Tdp1-/-;hTDP1 cells + 20 nM CPT, ATP luminescence, 48 h | Potency, µM (series often up to 46.2 µM), most hits filed as inhibitors | hit rate 12% among 420,000 | AID 686979; also: nearly all actives have a fitted effect of over 55% in size
#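 Cell growth measured by CellTiter-Glo luminescence after a minimum 48 h, 37 C compound exposure with 20 nM CPT in Tdp1-knockout DT40 cells stably expressing hTDP1, seeded 400/well; qHTS titration format.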
# HepG2 tox – HepG2 cytotoxicity, counter-screen for TGF-b inhibitors; hit rate 0.76% among 410,000; HepG2 CAGA-GFP viability, ATP luminescence, 18 h; Potency, µM (highest dose often 46.1 µM), hits mostly cytotoxic
#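 CellTiter-Glo luminescence gave cytotoxicity after 18 hours at 37 degrees C. The cells were HepG2 CAGA-GFP in 1% FBS DMEM, stimulated with 500 pg/mL TGF-beta after compound addition. %Activity was normalised to no-cell wells (complete cell-killing) and DMSO (no toxicity), and curves were fitted and classified.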
# IL-1B inflam inh – inhibitors of inflammasome signaling (IL-1 beta secretion); THP-1 LPS/ATP IL-1B secretion, AlphaLISA, 16 h; hits give low values; activity change, % at 57.5 µM; hit rate 4.7% among 360,000; in the data active = activity change below about -50%; inconclusive = mostly about -30% to -49%
#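 THP-1 cells pretreated 1 hr with compounds (up to 57.5 uM final), then stimulated with LPS (250 ng/mL final) plus ATP (1.25 mM final); secreted IL-1B measured by AlphaLISA after 16 hr, decreased signal indicating inhibition.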
# TGFb SMAD3 inh – blocks TGF-b signaling; HepG2 CAGA-GFP TGF-b/SMAD3 reporter, GFP fluorescence, 18 h; TGF-beta stimulated, 500 pg/mL final; Potency, µM (top dose mostly 46.1 µM), actives largely listed as inhibitors; hit rate 1.2% among 410,000; AID 588855; also: nearly all actives have a fitted effect of over 65% in size
#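 TGF-beta reporter screen: HEPG2 CAGA-GFP, 1% FBS, 500 pg/mL TGF-beta final, 18 h; per-cell GFP summed per well; curves fitted and categorized by class.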
# DT40 TDP1 no CPT – qHTS for Inhibitors of human tyrosyl-DNA phosphodiesterase 1 (TDP1): qHTS in cells in absence of CPT; hit rate 15% among 420,000; DT40 Tdp1-/- hTDP1 cells, no CPT, ATP luminescence, 48 h; Potency, µM (doses to about 46.2 µM), actives largely listed as inhibitors; also: nearly all actives have a fitted effect of over 55% in size
#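 Luminescent ATP content (CellTiter-Glo) served as the growth readout. Knockout chicken DT40 cells expressing human TDP1 were exposed to compounds without camptothecin for a minimum 48 hr at 37 °C.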
# TDP1 inh – blocks human tyrosyl-DNA phosphodiesterase 1. Q9NUW8. recombinant TDP1, AlphaScreen DNA substrate cleavage. Potency, µM (highest dose often 130 µM), usual class: inhibitors. hit rate 0.28% among 350,000; also: nearly all actives have a fitted effect of over 40% in size
# Target sequence (Q9NUW8 whole entry, looked up): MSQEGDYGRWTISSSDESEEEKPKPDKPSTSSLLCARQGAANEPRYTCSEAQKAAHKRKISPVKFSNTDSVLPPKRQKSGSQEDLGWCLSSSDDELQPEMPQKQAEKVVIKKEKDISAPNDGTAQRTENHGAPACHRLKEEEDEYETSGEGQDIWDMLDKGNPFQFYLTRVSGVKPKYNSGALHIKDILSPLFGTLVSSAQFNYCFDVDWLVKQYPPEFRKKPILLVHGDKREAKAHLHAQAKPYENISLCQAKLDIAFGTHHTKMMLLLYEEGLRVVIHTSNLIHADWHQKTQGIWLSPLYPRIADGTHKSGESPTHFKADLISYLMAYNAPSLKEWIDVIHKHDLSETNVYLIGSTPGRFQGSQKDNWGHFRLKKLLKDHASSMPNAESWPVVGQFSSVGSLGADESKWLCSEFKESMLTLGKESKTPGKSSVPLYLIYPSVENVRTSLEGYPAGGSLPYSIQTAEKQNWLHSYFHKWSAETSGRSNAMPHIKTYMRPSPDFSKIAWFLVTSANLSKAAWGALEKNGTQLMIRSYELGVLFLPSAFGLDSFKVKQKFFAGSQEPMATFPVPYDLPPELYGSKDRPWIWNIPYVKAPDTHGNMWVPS
#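 Recombinant human Tdp1 (E. coli-expressed, 1 nM final) preincubated with compounds 15 min at room temperature, then 5'-biotin/3'-phosphotyrosine-FITC DNA substrate (15 nM final) added for 5 min. AlphaScreen beads (10 ug/ml final) added 10 min; cleavage lowers signal.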
# Hits are given with their value; - = inactive; ? = inconclusive; . = not tested or not shown; [ ] = remark or other dose. Unless noted, calls follow the shape of the dose curve; as a rule, active = well fitted curve in the direction sought with a large enough effect; inconclusive = small, poorly fitted or top-dose-only effect, or another doubt; inactive = no such curve, though single readings can be large; an effect the other way counts as inactive or inconclusive.
SMILES,TDP1 cell CPT,HepG2 tox,IL-1B inflam inh,TGFb SMAD3 inh,DT40 TDP1 no CPT,TDP1 inh
Cc1ccc(CNc2ncnc3onc(C)c23)cc1,16µM,-,.,-,15µM,-
CC1(c2nc3ccccc3[nH]2)CCC2=Nc3ccccc3CN21 (centres undefined),-,.,-,.,-,.
CN1OC[C@@H]2CN(C(=O)C(C)(C)C)[C@H](c3ccc(-c4cc5ccccc5o4)cc3)C[C@@H]21,?,-,-,-,21µM,.
COc1ccc(-c2nn(-c3ccccc3)cc2/C=C2/SC(=S)N(CCC(=O)O)C2=O)c(C)c1,?,-,-,-,?,39.8µM
O=C(c1ccc(CS(=O)c2cccc(Cl)c2)o1)N1CCOCC1 (centres undefined),-,-,-,-,-,-
COc1ccc(Cl)cc1-c1noc([C@@H]2O[C@H](CO)[C@H](O)[C@H](O)[C@H]2O)n1,?,-,-,-,-,.
NC(=O)c1cc([N+](=O)[O-])ccc1NCC1CCCCC1,-,-,-,-,-,-
CCc1ccc(OC(=O)CSc2nnc(-c3ccc(OC)c(OC)c3)o2)cc1,-,-,.,-,-,-
CN(C)c1nc(OCCNC(=O)Nc2ccccc2)nc(N2CCOCC2)n1,23µM,-,-,-,-,-
COc1ccc(C2C3C(=O)N(Cc4ccccc4)C(=O)C3ON2c2ccccc2)c(OC)c1OC (centres undefined),?,-,-,-,21µM,-
CC1CCN(C(=O)CN2c3cccc4cccc(c34)S2(=O)=O)CC1,-,-,-,-,-,-
Cc1nc(C)c(CC(=O)N/N=C/c2ccc(O)cc2)c(=O)[nH]1,-,-,-,-,-,-
CCCCCOc1ccc(NC(=O)CSc2cccc3cccnc23)cc1,?,20µM,-,?,?,-
CN(C)S(=O)(=O)c1ccc(C(=O)Nc2nc(-c3ccccc3)c(C(=O)c3ccccc3)s2)cc1,?,-,-,-,?,-
CCOC(=O)COc1ccc2c3c(c(=O)oc2c1)CCCC3,-,-,-,-,-,-
CC(C)(C)c1ccc(-c2nnc(SCC(=O)NCC3CCCO3)n2N)cc1 (centres undefined),-,-,-,-,-,-
COc1ccc(-c2ccc(C(=O)Nc3cc(OC)c(OC)c(OC)c3)c3occc23)c(C)c1,6.51µM,-,-,-,23.1µM,.
Cc1ccc(Nc2nc(CSc3nnnn3-c3ccccc3)cs2)cc1,?,-,-,?,18µM,-
COc1ccccc1N1CCN(C(=O)c2ccc(CS(=O)(=O)c3ccccc3OC)o2)CC1,?,-,-,-,?,-
Cc1cc(Cl)ccc1C(O)c1ncc(-c2ccc(Cl)cc2)[nH]1 (centres undefined),13µM,-,-,?,?,.
CCSC(=S)c1c(C)[nH]n(-c2ccccc2)c1=O,15µM,-,-,?,13µM,-
O=C(c1ccncc1)N1CCC[C@@]2(CCN(c3ccncc3)C2)C1,-,.,.,.,-,.
CCc1cccc(C)c1Nc1c(-c2cccs2)nc2ncccn12,?,-,.,?,16.4µM,-
Cc1ccc(C)c(-c2nnc(OCC(=O)Nc3cc(C)on3)c3ccccc23)c1,-,-,-,-,?,-
COc1ccc(CC(=O)NO)cc1OC,-,.,.,.,-,.
SMILES,TDP1 cell CPT,HepG2 tox,IL-1B inflam inh,TGFb SMAD3 inh,DT40 TDP1 no CPT,TDP1 inh
CCOC(=O)Cc1csc(NC(=O)CSc2ncnc3c2cnn3-c2ccc(OC)cc2)n1,?,-,-,-,15µM,-
COc1ccc(-c2ccc(CCC(=O)O)n2-c2ccccc2OC)cc1,?,-,-,?,23µM,.
COc1ccc(CN2CC[C@H]3C=CC[C@@H](C(=O)N4CCN(c5ccccc5)CC4)[C@H]3C2=O)cc1OC,-,-,.,-,-,.
O=C(CCN1CCN(Cc2ccccc2)CC1)Nc1cccc(Br)c1,16µM,-,-,-,16µM,.
C[C@@H]1C(=O)O[C@@H]1[C@@H](C)CO[Si](c1ccccc1)(c1ccccc1)C(C)(C)C,.,-,.,-,.,-
CCCCNS(=O)(=O)c1ccc(C)c(-c2nnc3c4ccccc4c(C)nn23)c1,?,-,.,-,16µM,-
O=C(Nc1cccc(C(F)(F)F)c1)C1Cc2c(-c3ccco3)ccnc2O1 (centres undefined),16µM,-,.,?,?,.
O=C(NCCc1ccc(F)cc1)C1CCN(C(=O)Nc2ccccc2)CC1,-,-,-,-,-,-
COc1ccc(CNC(=O)Cc2cn(C)c3ccccc23)c(OC)c1,-,-,-,-,-,.
COc1ccc(CCN2C(=O)c3cccc4c(C(=O)N5CCCCC5)ccc(c34)C2=O)cc1OC,16µM,-,-,-,?,-
CCOC(=O)c1cnc2ccc(OC)cc2c1Nc1cccc(C(C)=O)c1,16µM,-,.,-,21µM,-[12.3 µM]
